Compounds without any hit were thinned out: in the full panel of roughly 79,000, 15% have a hit. A number with no mark means an inactive call. Activity calls are given as the source filed them. Rule as the data show it: active = growth inhibition above about 70%; inactive = the rest.

A short description of test [1]: NCI Yeast Anticancer Drug Screen. Data for the rad50 strain (AID 155).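 Also: 0% = growth of vehicle-only cultures of the same strain.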 The note with it: S. cerevisiae rad50 strain growth inhibition; at 50.0 µM; active compounds read high. In a few lines: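 Yeast carrying a defined DNA repair defect were exposed to test compounds, and growth was compared with vehicle-treated controls to give percent inhibition.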
Test [2] is described as follows: NCI Yeast Anticancer Drug Screen. Data for the mec2-1 strain (AID 157). The following applies: S. cerevisiae mec2-1 strain, at 50.0 µM, active compounds read high. In a few lines:
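Using mec2-1 yeast: add compound, measure growth, express inhibition versus vehicle-treated cultures.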

A short description of test [3]: NCI Yeast Anticancer Drug Screen. Data for the sgs1 mgt1 strain (AID 161).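 Also: 0% = growth of cultures given vehicle only.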 The note with it: S. cerevisiae sgs1 mgt1 strain, at 50.0 µM, active compounds read high. In a few lines: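 This yeast growth screen uses a strain with defined DNA-repair lesions; compound-treated growth is compared with vehicle-treated growth.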
Test [4] in a line: NCI Yeast Anticancer Drug Screen. Data for the cln2 rad14 strain (AID 165).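 Also: 0% = growth equal to vehicle treated cultures.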 The following applies: S. cerevisiae cln2 rad14 strain, at 50.0 µM, active compounds read high. The procedure, abridged:
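Yeast strain cln2 rad14, bearing defects in cell cycle control and DNA repair, serves as the test system; values reflect growth inhibition compared with vehicle.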

The nature of test [5]: NCI Yeast Anticancer Drug Screen. Data for the bub3 strain (AID 167). The following applies: S. cerevisiae bub3 mutant strain, at 50.0 µM, active compounds read high. The procedure, abridged: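 Compounds were applied to a genetically altered yeast strain carrying a cell-cycle control defect. Growth inhibition was scored against vehicle-treated controls.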
Test [6] can be described thus: NCI Yeast Anticancer Drug Screen. Data for the mlh1 rad18 strain (AID 175). The following applies: S. cerevisiae mlh1 rad18 strain growth inhibition; at 50.0 µM; active compounds read high. In a few lines: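 Steps: expose repair-defective yeast to compound; measure growth; express inhibition against vehicle-treated controls.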

As for `CCNc1ccc(-c2ccc(NCC)cc2)cc1`, the growth inhibition in test [1] was 31.6%; in test [2], -14%; in test [3] it was 26%; in test [4] it was 3.2%; in test [5], -1.45%; in test [6], 36.9%.
Regarding `CC(=O)OC1OC(COC(=O)c2ccccc2)C(OC(=O)c2ccccc2)C1OC(=O)c1ccccc1` (stereo unspecified), the growth inhibition was -60.6% in test [1]; -12.8% in test [2]; -13.2% in test [3]; -33.9% in test [4]; -0.65% in test [5]; 2.95% in test [6].
For `O=C(N/C=C\NC(=O)Nc1cccc(Cl)c1)Nc1cccc(Cl)c1`, the growth inhibition in test [1] was 40.8%; in test [2] it was 16.1%; in test [3], 15.8%; in test [4], 15.8%; in test [5], -1.95%; in test [6], 18.8%.
`CCN(CC)C1=NS(=O)(=O)c2ccccc21`: the growth inhibition was 1.2% in test [1]; -3.65% in test [2]; 9.45% in test [3]; -11.4% in test [4]; 2.3% in test [5]; 0.5% in test [6].
Regarding `ClCCn1nc2c(c1-c1ccccc1)CCc1ccccc1-2`, the growth inhibition in test [1] was -8%; in test [2], -1.05%; in test [3], -10.4%; in test [4], -19.4%; in test [5], 11.1%; in test [6], -2.85%.
Regarding `CCc1ccc2[nH]nc(CCC(=O)O)c(=O)c2c1`, the growth inhibition in test [1] was -1.5%; in test [2], -4.7%; in test [3], -13.2%; in test [4], -12.4%; in test [5], -23.2%; in test [6], -7.05%.
For the compound `COc1ccc(C)cc1S(=O)(=O)c1ccc(C)cc1[N+](=O)[O-]`, the growth inhibition was 6.6% in test [1]; -2.85% in test [2]; 2.15% in test [3]; 34.5% in test [4]; 23.3% in test [5]; -15.4% in test [6].
Take `S=C1SCN(C2CCCCCCCCCCC2)CN1C1CCCCCCCCCCC1`: the growth inhibition in test [1] is -52.5%; in test [2] it was -29.1%; in test [3] it was -17.9%; in test [4], -3.7%; in test [5], -20%; in test [6] it was -40.5%.
As to `COc1ccccc1C(=O)c1ccccc1`, the growth inhibition in test [1] is -27.4%; in test [2] it was -7.3%; in test [3], -3.4%; in test [4], -14.9%; in test [5], -20.1%; in test [6] it was -11.2%.
Take `CCCCCCCCc1cc(CN2CCOCC2)c(O)c(CN2CCOCC2)c1`: the growth inhibition in test [1] is 25.1%; in test [2], 14.6%; in test [3], 22.2%; in test [4], 24.4%; in test [5], 12.8%; in test [6], 21.6%.
Turning to `Cn1c(=O)c2c(=O)n3ccccc3nc2n(C)c1=O`, the growth inhibition was 48% in test [1]; 48% in test [2]; 72.1% (active) in test [3]; 68.4% in test [4]; 62.9% in test [5]; 69.4% in test [6].
In the case of `C=CC(O)CCCC` (stereo unspecified), the growth inhibition in test [1] is 8.35%; in test [2], -32.6%; in test [3] it was 0.6%; in test [4], 6.25%; in test [5] it was -17.1%; in test [6], 18.1%.
Regarding `O=C(CC(=O)c1ccc(Cl)cc1)c1ccc(Cl)cc1`, the growth inhibition in test [1] was 12.9%; in test [2], 14.5%; in test [3], -3.95%; in test [4], 0.35%; in test [5], 8.9%; in test [6], 4.45%.
Consider `COc1ccccc1CNCc1nc2ccccc2[nH]1`, for which the growth inhibition in test [1] was 4.8%; in test [2], 2.6%; in test [3], 6.9%; in test [4] it was 13.2%; in test [5], 0.55%; in test [6] it was 36.6%.
Regarding `N=c1nc2ccc3ccccc3c2nn1-c1ccc([N+](=O)[O-])cc1`, the growth inhibition in test [1] was 88% (active); in test [2], 16.4%; in test [3] it was 13.8%; in test [4], -5.4%; in test [5], 18.6%; in test [6] it was 27.2%.
`Cc1c[nH]c2nc(C)n(-c3ccccc3F)c(=N)c12`: the growth inhibition was -8.5% in test [1]; -2.75% in test [2]; -9.35% in test [3]; -8.7% in test [4]; -10.8% in test [5]; -0.95% in test [6].
On to `COc1cc(C(=O)NNC(=O)C2CCC(=O)N2Cc2ccccc2)cc(OC)c1OC` (stereo unspecified), for which the growth inhibition in test [1] is 3.3%; in test [2] it was -4.6%; in test [3], -18%; in test [4], -4.45%; in test [5], -1.75%; in test [6] it was 28.4%.
In the case of `CCCCC(C)C(C)O` (stereo unspecified), the growth inhibition is -28.5% in test [1]; -62.1% in test [2]; -24.6% in test [3]; 11.2% in test [4]; -33.9% in test [5]; -0.8% in test [6].
Consider `CSc1nc(C)cc(=O)n1C1OC(COC(C)=O)C(OC(C)=O)C(OC(C)=O)C1OC(C)=O` (stereo unspecified), for which the growth inhibition is 20.6% in test [1]; -13.6% in test [2]; -7.35% in test [3]; 16.6% in test [4]; -30.6% in test [5]; 32.5% in test [6].
Consider `c1ccc2c(c1)nc1n2CC2(CS1)CSc1nc3ccccc3n1C2`, for which the growth inhibition in test [1] was -8.65%; in test [2], 2.1%; in test [3], -7.15%; in test [4], -25.8%; in test [5], -13.4%; in test [6], -3.1%.
As for `N#Cc1cccc(-c2ccc(-c3ccccc3)o2)c1`, the growth inhibition was 31.6% in test [1]; 27.4% in test [2]; 27.1% in test [3]; -7.25% in test [4]; 60.9% in test [5]; 20.4% in test [6].

(Values after PubChem BioAssay (NCI).)
